HCV inhibitor: HCV inhibition; Potency, µM (top dose mostly 41.8 µM), usual class: inhibitors; Huh7.5.1 HCVcc-Cre infection, luciferase reporter, 44 h; 340,000 tested, 3.4% active
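Compounds are dispensed onto cells plated 4 h earlier at 1,000 per well, with HCVcc-Cre virus (about 0.5 moi) added next. Following 44 h of culture, luminescent signal is measured for 15 sec after 15 min with substrate at room temperature.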
SARS PLpro yeast: blocks SARS-CoV papain-like protease in a yeast assay | S. cerevisiae expressing SARS-CoV PLpro, growth rescue | Potency, µM (doses to about 32.9 µM), most hits filed as activators | 330,000 tested, 0.19% active; calls by dose curve; also: nearly all actives have a fitted effect of over 55% in size
Pf growth 48h: P. falciparum growth inhibition at 48 hours (one generation); AID 504832; Potency, µM (highest dose often 28.7 µM), hits mostly inhibitors; 310,000 tested, 5.9% active; P. falciparum luciferase growth in erythrocytes, 48 h
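Parasite viability was followed by luminescence of a genomically integrated firefly luciferase. Cultures held 0.1% parasitemia at 2% hematocrit (final), incubated under 5% CO2 at 37 C.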
NS1 function inh: inhibitors of influenza NS1 protein function. Potency, µM (highest dose often 46.1 µM). 270,000 tested, 0.4% active; calls by dose curve; also: actives are rising curves; nearly all actives have a fitted effect of over 50% in size
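Compounds were scored for reversing the slow growth caused by influenza A NS1 in S. cerevisiae, measured by optical density at 600 nm. Assay medium contained 2% galactose at pH 6.0; NS1-free yeast of the same strain were the positive control.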
AMA1-RON2 inh: disrupts binding of P. falciparum AMA1 to RON2 | AlphaScreen AMA1-biotinylated RON2 peptide binding | Potency, µM (titrated, usually from 58.2 µM), hits mostly inhibitors | 360,000 tested, 0.2% active | AID 720542; also: nearly all actives have a fitted effect of over 45% in size
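AMA1 (3D7) with his tag at 25 nM final met compounds first, then biotinylated RON2 peptide at 25 nM; detection used donor plus acceptor beads, 10 µg/mL apiece, read by AlphaScreen after 30 min at room temperature.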
Pf growth 96h: inhibits malaria parasite growth, 96 h; P. falciparum luciferase reporter growth, 96 h; Potency, µM (series often up to 28.7 µM), usual class: inhibitors; AID 504834; 320,000 tested, 6.9% active
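Infected RBCs, 2% Hct / 0.05% parasitemia final; luciferase-reporter P. falciparum; cpd 96 h, 37 C, 5% CO2; luciferase detection reagent; luminescence.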
Hits are given with their value; . = inactive; ? = inconclusive; / = no result shown; [ ] = another dose, or the depositor's remark. Only some compounds are listed: those with a hit (about 12% of all), similar ones and a draw of the others. Unless noted, calls follow the shape of the dose curve; as a rule, active = well fitted curve in the direction sought with a large enough effect; inconclusive = small, poorly fitted or top-dose-only effect, or another doubt; inactive = no such curve, though single readings can be large; an effect the other way counts as inactive or inconclusive.

SMILES	HCV inhibitor	SARS PLpro yeast	Pf growth 48h	NS1 function inh	AMA1-RON2 inh	Pf growth 96h
CN(C)c1ccc(C(=O)Nc2ccc(S(=O)(=O)NC3=NCCCCC3)cc2)cc1	.	.	?	.	.	12µM
COC(=O)CSc1nc(C)c2c(n1)CCCC2	.	.	.	.	.	.
O=C(NC1CCCC1)C(c1ccccc1)N(C(=O)c1csnn1)c1ccccc1F (centres undefined)	.	.	.	.	.	.
C[N+]1(C)C2CCC1CC(OC(=O)c1c[nH]c3ccccc13)C2 (centres undefined)	.	/	?	.	.	6µM
CCCc1n[nH]c2c1/C(=N/O)CC(c1ccccc1)C2 (centres undefined)	.	.	?	.	.	?
O=C(CCc1nc2ccccc2c(=O)[nH]1)Nc1ccc(F)cc1	.	.	.	.	.	.
CCN(CC)CCN1C(=O)C(=O)/C(=C(/O)c2ccc(C)cc2)C1c1ccncc1 (centres undefined)	.	.	.	.	/	?
COC(=O)c1sc(C(C)(C)C)cc1CS(=O)(=O)c1ccccn1	.	.	?	.	.	13µM
CCn1cc(CCC(=O)NCc2cccc(OC)c2OC)c2ccccc21	?	.	.	.	.	.
CC(C)C(=O)NC(C)C(c1cccs1)N1CCN(c2ccccc2)CC1 (centres undefined)	.	.	?	.	.	?
COCCOc1ccc(C(F)(F)F)cc1NC(=O)COC(=O)c1c(C)noc1C	.	.	9.3µM	.	.	4.7µM
COc1ccc(Cl)cc1S(=O)(=O)NC(C)C(=O)NCc1ccncc1 (centres undefined)	.	.	.	.	.	.
CCN(CCCNC(=O)Cn1cc2c(n1)CCCC2)c1cccc(C)c1	.	.	.	.	.	13µM
O=C(CSc1nccn1Cc1ccc(F)cc1)NC1CCCC1	.	.	.	.	.	.
COc1ccccc1NC(=O)c1ccc(S(=O)(=O)N(C)c2ccccc2)cc1	.	.	.	/	.	.
COc1cccc([C@@H]2CC=C(C(=O)O)[C@H](c3ccc(Cl)cc3)N2S(=O)(=O)c2ccc(C)cc2)c1	.	.	?	/	.	9.3µM
COc1ccc(NC(=O)COC(=O)c2c(-c3ccccc3)noc2C)cc1	?	.	?	.	.	10µM
O=C(/C(=C(\[O-])c1ccccc1)[n+]1ccc2ccccc2c1)c1ccccc1	.	.	?	.	.	13µM
CC(C)CC(=O)NC(c1cccs1)c1ccc2cccnc2c1O (centres undefined)	2.82µM	.	?	.	.	.
COc1ccc(NC(=O)CN2CCN(S(=O)(=O)N3CCCCCC3)CC2)cc1	.	.	.	.	.	.
COC(=O)COc1cccc(NC(=O)c2ccccc2)c1	.	.	.	.	.	.
Cc1ccc(-n2c(C)nnc2SCC(=O)N(C)C2CCS(=O)(=O)C2)cc1 (centres undefined)	.	.	?	/	.	?
CCOC(=O)CSc1nnc(-c2ccc3ncccc3c2)n1C	.	.	11.7µM	.	.	.
O=C(N=Nc1c(O)n(Cc2ccccc2)c2ccccc12)c1cc2ccccc2cc1O	?	.	?	.	.	.
CCOC(=O)C1(Cc2ccccc2)CCN(Cc2cccc3c2OCO3)CC1	.	.	?	.	.	?
SMILES	HCV inhibitor	SARS PLpro yeast	Pf growth 48h	NS1 function inh	AMA1-RON2 inh	Pf growth 96h
CCOC(=O)C1(Cc2cccc(OC)c2)CCN(C/C=C/c2ccc(OC)cc2)CC1	8.9µM	.	?	.	?	.
Cc1sc2ncnc(NCC3(N4CCOCC4)CCCCC3)c2c1C	.	.	/	.	.	1.9µM
O=C(NCc1cccs1)c1ccc(CS(=O)Cc2ccc(Cl)cc2)o1 (centres undefined)	/	/	/	/	.	/
CCOC(=O)N1C/C(=C\c2ccccc2)C(=O)/C(=C/c2ccccc2)C1	.	.	4.65µM	.	.	?
CNC(=S)NCCc1cc2c(OC)ccc(OC)c2[nH]c1=O	.	.	.	/	.	.
CC(Sc1nc2sccc2c(=O)n1-c1ccccc1)C(N)=O (centres undefined)	.	.	?	.	.	1.7µM
Cc1ccc(CNC(=O)CCn2cc(-c3ccc(C)cc3)nc2CCN)cc1	.	.	12µM	/	.	?
COc1ccc(C2=Cc3ccccc3C(CC(=O)C3CC3)N2c2ccc(-c3cc(OC)c(OC)c(OC)c3)cc2)cc1 (centres undefined)	/	/	/	/	.	/
COc1cccc(CNC(=O)C2CCN(S(=O)(=O)c3ccc4c(c3)NC(=O)C(C)S4)CC2)c1 (centres undefined)	?	.	?	.	.	?
O=C(O)CSc1nnc(-c2ccncc2)n1Cc1ccccc1	.	.	/	.	.	.
COc1ccc(CNC(=O)COC(=O)[C@@H]2CCCN2C(=O)c2cccs2)cc1	.	.	/	/	.	/
O=C(Nc1ccc(SC(F)F)cc1)c1ccc2c(=O)n3c(nc2c1)CCC3	4µM	.	.	/	.	.
CCOc1ccc(NC(=O)c2cccc(OC(=S)N3CCC(C)CC3)c2)cc1	.	.	?	?	.	12µM
COCCn1nnnc1C(c1ccc(C(F)(F)F)cc1)N1CCOCC1 (centres undefined)	.	.	.	.	.	.
CCOC(=O)c1c(NC(=O)C2=C(C)NC(=S)NC2c2ccc(F)cc2)sc(C)c1C (centres undefined)	8.91µM	.	?	.	.	?
S=C1Cc2ccccc2N1	?	.	?	.	.	?
O=C(c1ccccc1NS(=O)(=O)c1cccc([N+](=O)[O-])c1)N1CCCC1	/	.	.	.	.	?
COc1ccc2c(c1)CCCC21NC(=O)N(CC(=O)c2cc(F)ccc2F)C1=O (centres undefined)	.	.	?	/	?	?
COc1ccc(N2CCN(C(=O)C3Cc4ccccc4CN3C(=O)c3ccco3)CC2)cc1 (centres undefined)	.	.	8.3µM	/	.	?
COc1ccc(-c2noc3c2-c2nc(-c4cccc(C)c4)sc2CC3)cc1	.	.	.	.	.	.
CCCCn1c(-c2ccc(OC)cc2)nc2c(=O)n(C)c(=O)[nH]c21	.	.	.[0.00184 µM]	.	.	1.65µM
CCS(=O)(=O)N1CCCC(C(=O)NCCCOC)C1 (centres undefined)	.	.	.	.	.	.
CCN1C(=O)[C@H]2[C@@H](c3ccc(-c4ccc(Cl)c(Cl)c4)c(OC)c3)N[C@@](C)(C(=O)OC)[C@H]2C1=O	.	.	2.1µM	/	.	0.93µM
Cc1ccc(NS(=O)(=O)c2ccc(C(=O)N3CCCCCC3)cc2)cc1	?	.	10.4µM	/	.[11.6 µM]	?
O=C1NCCCc2nonc21	.	.	.	.	.	.
Cc1ccc(-c2nnc(NCc3ccccc3)c3ccccc23)cc1	11µM	.	?	.	.	?
COc1ccc(/C(C)=N/NC(=O)c2cccc(S(=O)(=O)N3CCCC3)c2)c(O)c1	3.2µM	.	?	/	.	?
Cc1sc[n+](CC(=O)c2ccc(Br)cc2)c1C	.	.	.	.	.	.
CCOC(=O)Cn1c2c(c(=N)c3c1CCC3)CCCC2	.	.	?	.	.	0.185µM
